Laboratory results from PubChem BioAssay AID602393 (Broad Institute, 2012).
Out of some 350,000 compounds screened, about 7,000 (2%) were called active. The entries come from a sample that favours actives as a whole. A number with no mark means an inactive call. No stated cut-off is given here; in the data, active means activation above about 40%; inconclusive means no clear call, values can overlap the other calls; inactive means below that.

Assay: raisers of Bmi1 knock-in reporter signal – mouse ES cells, Bmi1 luciferase knock-in, single point, esBAF inhibitor project, primary screen (AID 602393);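 further: 0% = median of the plate's neutral control wells and 100% = double that signal; a rise in the Bmi1 reporter signal indicates esBAF inhibition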
Settings: 24 h, at 12.5 µM, stronger effect = higher value, 100% = twice the neutral-well signal

Row | SMILES | reporter increase
1 | CCC(=O)N1c2ccc(S(=O)(=O)CCC(=O)N3CCN(c4ccccc4)CC3)cc2CC1C (stereo unspecified) | 29.9%
2 | COc1ccc(N2C(=O)CN=C2Nc2cccc(C)c2C)cc1OC | -1.36%
3 | COc1ccc(/C=N/Nc2ccccc2C(=O)O)cc1 | -28.7%
4 | COc1ccc(-c2cnc3c(c2)C(=O)N([C@@H](C)CO)C[C@@H](C)[C@H](CN(C)C(=O)C2CCCCC2)O3)cc1 | 2.07%
5 | COc1ccc(C#Cc2cnc3c(c2)C(=O)N([C@H](C)CO)C[C@@H](C)[C@H](CN(C)C(=O)Nc2cccc(OC)c2)O3)cc1 | 4.12%
6 | Cc1ccc(S(=O)(=O)N(CC(=O)N/N=C/c2ccc(F)cc2)c2cccc3cccnc23)cc1 | 0.787%
7 | Cc1ccc(S(=O)(=O)N[C@@H]2CC[C@@H](CCn3cc(C(C)C)nn3)O[C@H]2CO)cc1 | -3.18%
8 | CCCC(=O)Nc1ccc2c(c1)OC[C@@H](C)N(Cc1ccccc1F)C[C@@H](C)[C@H](OC)CN(C)C2=O | -2.03%
9 | O=C(C1CCOCC1)N1C[C@H]2[C@@H](c3ccccc31)[C@@H](CO)N2Cc1ccccc1F | 0.141%
10 | CO[C@@H]1CN(C)C(=O)c2cc(NS(=O)(=O)c3cccc(Cl)c3)ccc2OC[C@@H](C)NC[C@@H]1C | 3.71%
11 | Fc1ccccc1-c1cc2cc3c(cc2cn1)OCO3 | 16.5%
12 | CC(C)c1ccc(NC(=O)Cn2ncc3ccccc32)cc1 | 61.7% (active)
13 | CCCc1cn(CC[C@@H]2CC[C@@H](NC(=O)C3CC3)[C@H](CO)O2)nn1 | 1.12%
14 | COc1ccc(/C=C2/C(=O)N(c3ccccc3)N=C2C)c(OC)c1 | -1.3%
15 | Cc1noc(C)c1NC(=O)Nc1ccc2c(c1)C(=O)N([C@@H](C)CO)C[C@H](C)[C@@H](CN(C)Cc1ccncc1)OCCCC[C@@H](C)O2 | -7.33%
16 | Cn1c(=NC(=O)C2CC2)sc2cc(F)cc(F)c21 | 62% (active)
17 | O=C(C[C@H]1C=C[C@H](NC(=O)Nc2ccc(C(F)(F)F)cc2)[C@@H](CO)O1)NCCN1CCCC1 | 3.94%
18 | O=C(NCCCn1ccnc1)c1cc(Br)c(Br)s1 | -10.5%
19 | C[C@@H]1CCCCO[C@H](CN(C)Cc2ccc(C(F)(F)F)cc2)[C@H](C)CN([C@@H](C)CO)C(=O)c2cc(N(C)C)ccc2O1 | 0.085%
20 | Cc1ccc(OCc2cc(C(=O)N(C)CCc3ccccc3)no2)cc1C | 71.6% (active)
21 | COCC#Cc1cnc2c(c1)C(=O)N([C@H](C)CO)C[C@H](C)[C@@H](CN(C)C(=O)Nc1cc(F)ccc1F)O2 | 6.3%
22 | Cn1cnc(CCNC(=O)[C@H]2[C@H](CO)[C@H]3Cn4c(cccc4=O)[C@H]3N2C(=O)Nc2ccccc2)c1 | 6.91%
23 | O=C(C[C@H]1CC[C@H]2[C@@H](COC[C@@H](O)CN2C(=O)c2ccc3c(c2)OCO3)O1)NC1Cc2ccccc2C1 | -0.266%
24 | COc1cccc(C(=O)Nc2ccc3nc4n(c(=O)c3c2)CCCCC4)c1 | 38.2%
25 | C[C@H](CO)N1C[C@H](C)[C@H](CN(C)CC2CCCCC2)Oc2c(NC(=O)c3cnccn3)cccc2C1=O | -2.88%
26 | C[C@@H]1CN([C@H](C)CO)C(=O)c2cc(NC(=O)Cn3cnnn3)ccc2O[C@@H]1CN(C)CC1CC1 | -4.62%

Row | SMILES | reporter increase
27 | O=C(Cc1ccncc1)NCC[C@@H]1CC[C@H](NC(=O)Nc2ccc(Cl)cc2)[C@@H](CO)O1 | -1.9%
28 | O=c1oc2cc(O)ccc2cc1-c1ccc(F)cc1 | 47.3% (active)
29 | COc1ccccc1-c1cccc(-c2nc(C(=O)N3CCN(C)CC3)cc3c2[C@H](CCO)N([S@@](=O)C(C)(C)C)C3)c1 | -0.462%
30 | C[C@@H]1CN([C@@H](C)CO)C(=O)Cc2cc(NC(=O)C3CCCCC3)ccc2O[C@H]1CN(C)C(=O)Nc1ccccc1 | 0.449%
31 | COc1ccc(S(=O)(=O)N(C)C[C@H]2Oc3c(NS(=O)(=O)c4ccc(F)cc4)cccc3C(=O)N([C@H](C)CO)C[C@H]2C)cc1 | 0.834%
32 | CC(OC(=O)CN1C(=O)c2ccccc2C1=O)C(=O)c1ccccc1 (stereo unspecified) | -0.946%
33 | O=C([C@@H]1[C@@H](CO)[C@@H]2Cn3c(ccc(C4=CCCC4)c3=O)[C@H]1N2C(=O)c1ccncc1)N1CCCCC1 | -2.02%
34 | COc1ccc(-n2nc(C(=O)NCC(=O)N3CCC(C(N)=O)CC3)c3ccccc3c2=O)cc1OC | -4.41%
35 | O=C(NC1CCCC1)[C@H]1[C@H](CO)[C@H]2Cn3c(ccc(-c4ccccc4F)c3=O)[C@@H]1N2C(=O)CC1CC1 | -2.95%
36 | Cc1ccccc1C(=O)Nc1ccccc1NC(=O)c1ccccc1C | -2.73%
37 | C[C@@H]1CN([C@@H](C)CO)C(=O)c2cc(C#CCc3ccccc3)cnc2O[C@@H]1CN(C)C(=O)C1CCOCC1 | -0.454%
38 | CCCNC(=O)C[C@H]1CC[C@H]2[C@@H](COc3ccc(NC(=O)Nc4c(C)noc4C)cc3C(=O)N2C)O1 | -1.98%
39 | CCOC(=O)c1c(C)[nH]c(C(=O)OCC(=O)N2CCCC2=O)c1C | 47% (active)
40 | COCCNC(=O)C[C@H]1CC[C@H]2[C@H](COc3ccc(NC(=O)C4CCOCC4)cc3C(=O)N2C)O1 | 2.05%
41 | CCOc1ccc(OCc2ccc(C(=O)Nc3cccc(C)n3)o2)cc1 | 37.5%
42 | Cc1ccc(-c2nnc(SC(C)C#N)n2N)cc1 (stereo unspecified) | 0.696%
43 | O=C(COC(=O)c1ccc(F)cc1)Nc1ccc2c(c1)OCO2 | 1.17%
44 | COc1ccc(/C=N/Nc2nc3ccccc3c(=O)[nH]2)cc1 | 45.1% (active)
45 | CN1c2ccc(-c3cccc(F)c3)cc2[C@H]2[C@H](CCN2C(=O)C2CCCC2)[C@@H]1CO | 2.05%
46 | O=C(CN1CCN(c2ccc(F)cc2)CC1)Nc1cccc(C(F)(F)F)c1 | -10.4%
47 | CCS(=O)(=O)Nc1ccc2c(c1)C(=O)N(C)[C@@H]1CC[C@H](CC(=O)N3CCCCC3)O[C@@H]1CO2 | -2.06%
48 | O=C(c1cc2c(s1)CCC2)N1CCN(c2ccccc2)CC1 | 6.19%
49 | Cc1cccc(C)c1OCCN1CCOCC1 | -3.46%
50 | Cc1csc(NC(=O)C2CCN(S(=O)(=O)c3ccccc3)CC2)n1 | -5.46%
51 | Cc1cc(NC(=O)COc2ccc(Cl)cc2Cl)n(CCC#N)n1 | 97.9% (active)
52 | CCCn1nnnc1NC(=O)COc1ccc(Cl)cc1C | -3.97%

Row | SMILES | reporter increase
53 | CN(C)S(=O)(=O)c1ccc2oc(SCC(=O)Nc3ccccc3F)nc2c1 | 56% (active)
54 | CCCNC(=O)C[C@@H]1CC[C@H]2[C@H](COc3ccc(NS(=O)(=O)c4ccccc4C)cc3C(=O)N2C)O1 | 0.502%
55 | O=C(O)CC1=C(Nc2ccccc2)C(=O)N(c2ccccc2)C1c1ccc(Cl)cc1 (stereo unspecified) | 49.1% (active)
56 | Cc1ccn2c(-c3csc(Nc4ccc(C(=O)O)cc4)n3)c(C)nc2c1 | 3.65%
57 | CN(C)CC(=O)Nc1ccc2c(c1)[C@H]1C[C@H](CC(=O)NCc3ccc4c(c3)OCO4)O[C@@H](CO)[C@H]1O2 | 2.82%
58 | CCOC(=O)c1cc2n(c1C)-c1ccccc1C2=O | 47.8% (active)
59 | CO[C@H]1CC[C@@H]2CCOc3c(C#N)cccc3C(=O)N(C)C[C@@H](OC)[C@H](C)C(=O)N(C)C[C@H]1O2 | 3.07%
60 | COc1ccc(-c2ccc3c(c2)O[C@H](CN(C)Cc2ccccc2C(=O)O)[C@H](C)CN([C@@H](C)CO)S3(=O)=O)cc1 | 4.05%
61 | CN1CCCCN2[C@@H](CO)[C@@H](c3ccc(C4=CCCC4)cc3)[C@@H]2C1 | -22.1%
62 | CN(Cc1ccccc1)c1nc2c(c(=O)[nH]c(=O)n2C)n1CCSc1nc2ccccc2[nH]1 | 5.78%
63 | O=C(Nc1cccc(F)c1)NC1CCCc2ccccc21 (stereo unspecified) | -6.65%
64 | O=C(CN1CCN(c2ccc(Cl)cc2)CC1)c1ccccc1 | -0.082%
65 | COc1ccc(Nc2oc(-c3ccccc3Cl)nc2C#N)cc1 | 11.5%
66 | Cc1cc(/C=C2/SC(=O)N(CC(=O)N3CCCC3)C2=O)c(C)n1C | 0.583%
67 | Cc1noc(C)c1NC(=O)N(C)C[C@@H]1Oc2ccc(NS(C)(=O)=O)cc2C(=O)N([C@H](C)CO)C[C@@H]1C | -2.07%
68 | O=C(C[C@@H]1CC[C@H](NC(=O)C2CC2)[C@@H](CO)O1)NCc1ccncc1 | -3.99%
69 | Cc1ccc(C(=O)Nc2ccc3c(c2)OCO3)cc1S(=O)(=O)N1CCCCC1 | 57% (active)
70 | Cc1cccc2nc(CNc3ccc(F)cc3)cn12 | 56.3% (active)
71 | COCC(=O)Nc1ccc2c(c1)C(=O)N(C)C[C@@H](OC)[C@H](C)CN(C(=O)CC1CC1)[C@H](C)CO2 | 0.458%
72 | CCOc1cccc(C(=O)Nc2cnn(Cc3ccccc3)c2)c1 | 13%
73 | O=C(Nc1ccccc1)N1CCC(C(=O)N2CCN(Cc3ccccc3)CC2)CC1 | 12%
74 | COc1ccc(CN(C)C[C@@H]2OCCCC[C@H](C)Oc3ccc(NS(=O)(=O)c4ccc(F)cc4)cc3C(=O)N([C@@H](C)CO)C[C@@H]2C)cc1 | -7.82%
75 | Cc1cc(C(=O)Nc2cccc3c2O[C@@H](CN(C)S(=O)(=O)c2ccc(F)cc2)[C@@H](C)CN([C@H](C)CO)C3=O)n(C)n1 | 5.98%
76 | c1ccc(CCN2CN=C(Nc3nc4ccccc4o3)NC2)cc1 | 45.9% (active)
